RXFP1 antag: qHTS Assay for Antagonists of the Relaxin Receptor RXFP1; Relaxin receptor 1 (Homo sapiens), Q9HBX9; HEK293-RXFP1, relaxin-stimulated cAMP HTRF, 30 min; stronger effect = lower value; activity change, negative = inhibition, % at 57.5 µM; actives 0.59% (n = 350,000);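 active means activity change of -60% or lower, but not beyond a set lower limit; inconclusive means change between -60% and -40%, or beyond the set limit; inactive means change above -40%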; further: on the % scale 0 is the no-effect control and ±100 the full control effect
Target sequence (Q9HBX9 whole entry, looked up): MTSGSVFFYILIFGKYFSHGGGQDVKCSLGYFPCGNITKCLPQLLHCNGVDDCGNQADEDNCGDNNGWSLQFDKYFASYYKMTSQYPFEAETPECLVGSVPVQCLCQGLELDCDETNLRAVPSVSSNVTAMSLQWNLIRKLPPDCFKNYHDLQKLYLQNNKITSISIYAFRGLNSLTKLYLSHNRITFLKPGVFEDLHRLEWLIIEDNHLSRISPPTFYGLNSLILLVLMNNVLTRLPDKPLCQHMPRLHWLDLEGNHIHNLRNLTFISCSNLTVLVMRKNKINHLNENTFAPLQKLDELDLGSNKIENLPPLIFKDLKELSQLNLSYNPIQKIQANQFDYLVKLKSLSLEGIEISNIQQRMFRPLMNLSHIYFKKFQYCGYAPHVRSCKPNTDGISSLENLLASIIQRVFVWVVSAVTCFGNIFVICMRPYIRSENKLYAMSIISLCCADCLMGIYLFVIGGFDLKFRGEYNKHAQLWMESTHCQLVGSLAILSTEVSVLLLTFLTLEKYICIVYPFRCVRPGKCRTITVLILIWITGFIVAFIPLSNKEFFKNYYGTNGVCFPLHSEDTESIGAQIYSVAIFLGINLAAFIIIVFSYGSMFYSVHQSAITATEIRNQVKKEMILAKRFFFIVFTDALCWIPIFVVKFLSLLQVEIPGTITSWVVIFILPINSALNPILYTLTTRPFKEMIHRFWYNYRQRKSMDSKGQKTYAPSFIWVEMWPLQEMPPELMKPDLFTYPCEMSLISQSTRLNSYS
MmCpn inh: Inhibitors of TCP-1 ring complex (TRiC) of Methanococcus maripaludis (MmCpn): qHTS; actives 0.031% (n = 330,000); Potency, µM (series often up to 76.9 µM), without a hit: at the top dose activity, negative = inhibition, usual class: inhibitors; purified Mm-Cpn ATPase, ADP Transcreener TR-FRET; Chaperonin Mm-Cpn (Methanococcus maripaludis); further: potency means the concentration at half of the fitted maximal effect; on the % scale 0 is the no-effect control and ±100 the full control effect; nearly all actives have a fitted effect of over 80% in size
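ATPase read-out: TR-FRET ADP immunoassay (anti-ADP Eu cryptate vs ADP-d2), ex 320 nm, em 590/665 nm; signal drops as ADP forms. Enzyme 25 nM, ATP 10 uM, 30 min at 37°C after 10 min compound preincubation.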
gsp ag: qHTS for Agonist of gsp, the Etiologic Mutation Responsible for Fibrous Dysplasia/McCune-Albright Syndrome: qHTS. gsp mutant cells, cAMP HTRF, 30 min. Potency, µM (doses to about 76.9 µM), inactives show top-dose activation (cAMP increase), most hits filed as activators. actives 0.13% (n = 340,000). AID 624287, 2012; active means well fitted activation curve with a large enough effect; inconclusive means small, poorly fitted or top-dose-only effect, or another doubt; inactive means no such curve, though single readings can be large or run the other way; cell line not stated here;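 further: phosphodiesterase inhibitor Ro 20-1724 added with compounds to block cAMP breakdown; potency means the concentration at half of the fitted maximal effect; nearly all actives have a fitted effect of over 60% in size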
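Cells stably selected in G418 were plated at 2000/well, grown 16-24 hr, then given compounds in DMSO with the PDE inhibitor […] (300 uM solution added) for 30 min at 37C; cAMP was read by HTRF.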
gsp antagonist: qHTS for Antagonists of gsp, the Etiologic Mutation Responsible for Fibrous Dysplasia/McCune-Albright Syndrome: qHTS; gsp-mutant cells, cAMP HTRF, 30 min; Potency, µM (top dose mostly 76.9 µM), inactives show at the top dose activity change, negative = inhibition, hits mostly inhibitors; actives 0.4% (n = 340,000); AID 624288, 2012; calls by dose curve; cell line not stated here;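 further: intracellular cAMP measured with PDE inhibitor Ro 20-1724 present during compound exposure; potency means the concentration at half of the fitted maximal effect; on the % scale 0 is the no-effect control and ±100 the full control effect; nearly all actives have a fitted effect of over 65% in size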
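HTRF cAMP read-out (cAMP-d2 plus anti-cAMP antibody-K in lysis buffer, 30 min RT). Before lysis, cells are exposed to compounds with […] for 30 min at 37C in DPBS containing Ca/Mg, BSA and Tween 20.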
CCT chaperon mod: High-Throughput Screening for Modulators of Cytosolic Chaperonin Activity. purified chaperonin ATPase assay, HTRF ADP detection, 30 min. activity change, % (test concentration not listed), hits read low. actives 0.3% (n = 360,000). AID 651819, 2012; in the data active means activity change below about -30%; further: on the % scale 0 is the no-effect control and ±100 the full control effect
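Enzyme 40 or 20 nM (batch-dependent) in Tris pH 7.4/KCl/MgCl2/DTT; cpd 76 uM single point; ATP 10 uM; 30 min 37 °C; Transcreener ADP HTRF detection, 30 min RT; ratio 665/615.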
RXFP1 agonist: qHTS Assay for Agonists of the Relaxin Receptor RXFP1; Potency, µM (top dose mostly 57.5 µM), for the others: at the top dose activation, most hits filed as activators; HEK293T-RXFP1 cAMP TR-FRET, 30 min; response scale: percent of porcine relaxin response, buffer zero; actives 0.3% (n = 370,000); Relaxin receptor 1 (Homo sapiens), Q9HBX9; further: potency means the concentration at half of the fitted maximal effect; on the % scale 0 is the no-effect control and ±100 the full control effect; nearly all actives have a fitted effect of over 60% in size
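Agonist response is measured as cAMP accumulation in an RXFP1-transfected HEK293T line under PDE4 inhibition. Values are scaled between buffer-only and 29 nM porcine relaxin, and EC50s come from standard Hill equation fits.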
* = called active by the depositor; ? = inconclusive; · = not tested or not shown; ! = repeats disagree; [ ] = dose if it differs, or a comment. Shown are actives, neighbours in structure and some others; about 1.2% of the full set was active somewhere. Unless noted, the call rests on the fitted dose curve; in most records, active means well fitted curve in the direction sought with a large enough effect; inconclusive means small, poorly fitted or top-dose-only effect, or another doubt; inactive means no such curve, though single readings can be large; an effect the other way counts as inactive or inconclusive.

SMILES	RXFP1 antag	MmCpn inh	gsp ag	gsp antagonist	CCT chaperon mod	RXFP1 agonist
CN1CCN(CCCN2c3ccccc3Sc3ccc(C(F)(F)F)cc32)CC1	-65*!	-2%[15.4 µM]	?	18%	-2	3%
COc1ccc(CCNc2ncnc3sc(C)cc23)cc1OC	-18	-2%	-21%	35µM*	0	0%
Cc1cccc(NC(=O)C2=C(O)c3ccccc3N(C)S2(=O)=O)c1	18	-1%	18%	25µM*	-2	-2%
NC(=O)c1ccsc1NC(=O)COC(=O)Cc1cccc2ccccc12	-10	0%	32%	35µM*	0	0%
COc1ccc(S(=O)(=O)N(CC(=O)NC(C)C)Cc2ccccc2)cc1	4	1%	27%	8%	0	0%
Cc1ccc(C)c(N2CCN(C(=O)c3cccc(-n4c(C)nc5cccnc54)c3)CC2)c1	-70*	·	·	·	·	1%
O=C(Nc1cccc(C(=O)N2CCCC2)c1)C1CCCC1	·	·	·	10%	1	·
CC(C)Oc1ccc(CNC(=O)C2CCN(C(=O)N3CC(C)Oc4ccccc43)CC2)cc1 (stereo not given)	-4	·	·	·	·	-3%
CCc1ccc(-n2nc3cc(C)c(NC(=O)c4cccc5ccccc45)cc3n2)cc1	-8	·	·	·	·	18%
COc1cc2nc(SCC(=O)Nc3cccc(C)c3)n3nc(CCn4c(C)nc5ccccc54)nc3c2cc1OC	-4	·	·	·	·	18µM*
C=CCN=c1scc(-c2ccco2)n1/N=C/c1ccc(O)c(O)c1O	?	-2%	16%[15.4 µM]	-29%	-1	4%
Nc1ccn(C2CO[C@H](CO)O2)c(=O)n1 (stereo not given in full)	14	·	·	·	·	·
COc1ccc(C)cc1NC(=O)CN(c1cc(C(F)(F)F)ccc1Cl)S(C)(=O)=O	·	·	·	·	·	-1%
O=[N+]([O-])c1ccc(N=Nc2ccc(O)c3ccccc23)cc1	?	·	16%	25µM*	-4	·
COc1ccc(C)cc1NC1(c2ccccc2)C(=O)c2ccccc2C1=O	·	·	·	·	·	2%
CC(NC(=O)c1cc(COc2ccc3ncccc3c2)on1)c1ccc(F)cc1 (stereo not given)	-12	2%	-6%	28µM*	0	0%
NC(=O)C1CCN(c2nc(-c3cccc([N+](=O)[O-])c3)cs2)CC1	·	1%	·	·	·	·
O=C(Nc1ccc(Cl)cc1)Nc1nnc(-c2ccncc2)s1	·	0%	13%	-33%	0	0%
CC/C=C(\C(=O)N[C@H]1C(=O)N2C(C(=O)OCOC(=O)C(C)(C)C)=C(COC(N)=O)CS[C@H]12)c1csc(N)n1	-6	·	·	·	·	·
Cc1ccc(NC(=O)C2CCN(c3nc(-c4ccc(C(C)C)cc4)no3)CC2)c(Cl)c1	-5	·	·	·	·	5%
COc1ccccc1N1CCN(C(=O)c2cnn(-c3ccc(C)c(C)c3)c2C2CCN(C(=O)OC(C)(C)C)CC2)CC1	-4	·	·	·	·	2%
CC(=O)SC[C@@H](C)C(=O)N1CCC[C@H]1C(=O)N[C@@H](Cc1ccccc1)C(=O)O	14	·	·	·	·	·
Cc1onc(-c2c(Cl)cccc2Cl)c1C(=O)Cl	-3	·	·	·	·	·
Cc1nc2ccc(S(=O)(=O)N(C)CC(=O)Nc3ccc(C(C)C)cc3)cc2s1	-9	·	·	·	·	3%
CCOC(=O)C1C(=O)CC(C)(O)C(C(=O)OCC)C1c1ccc(OC)cc1 (stereo not given)	1	·	-15%	9%	-32*	1%
SMILES	RXFP1 antag	MmCpn inh	gsp ag	gsp antagonist	CCT chaperon mod	RXFP1 agonist
O=[N+]([O-])c1cccc(N/N=C/c2cccc(O)c2O)c1	-87*	-3%	6%[15.4 µM]	-7%	2	2%
c1cnc2cc3c(cc2n1)C1CNCC3C1	-8	·	·	·	·	·
CCc1nc2nc(C)cc(Nc3cc(C)ccc3C)n2n1	-1	·	·	·	·	4%
O=C(NCc1ccco1)c1ccc2c(c1)N(Cc1ccc(F)cc1)C(=O)c1ccccc1S2=O (stereo not given)	·	·	·	·	·	-1%
COc1cccc(NC(=O)CSc2nc3c(sc4ccccc43)c(=O)n2CCN(C)C)c1	-64*	?	-1%[15.4 µM]	4%	-1	4%
Cc1ccc(Cl)cc1N1C(=O)CC(Sc2ccccc2N)C1=O (stereo not given)	-1	·	?	·	-33*	·
Cc1ccc(CNC(=O)C(C)n2nc(C)c3sc4ccccc4c3c2=O)cc1 (stereo not given)	-24	·	·	·	·	32µM*
COc1ccc(C(=O)C[n+]2ccc3c(c2)nc(-c2ccccc2)n3C)cc1	·	1%	?	7%	-36*	0%
O=C(Nc1ccc(NC(=O)c2sc3ccccc3c2Cl)cc1Cl)c1ccco1	-9	0%	?	18%	-33*	4%
O=C(COC(=O)c1ccc(O)cc1O)Nc1cc(-c2ccccc2)nn1-c1ccccc1	-73*	1%	-10%[15.4 µM]	35µM*	-2	-1%

High-throughput results from PubChem BioAssay.
